The source of these data is PubChem BioAssay (NCI).

“And” between values parts separate entries of the source, which are not always exact repeats. Identical values can stand only once. This is part of a sample that, as a whole, favours compounds with a hit. Of some 83,000 tested, about 20% had one in any assay.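 Single-dose data. Exposure time 48 hours. Values below 10 considered active.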 The source made the active and inactive calls.

This test deals with LOX IMVI melanoma. Briefly: NCI-60 one-dose screen, 48 h (100 = growth as untreated, 0 = no growth, -100 = all killed). The following applies: 10 µM unless noted.
In the case of `c1ccc2c(c1)O[As](O[As]1Oc3ccccc3O1)O2`, the growth is 30.9% (inactive).
Next, `COc1cc2c(cc1OC)[C@@H]1C(=O)c3ccc4c(c3O[C@@H]1CO2)C[C@H](C(C)C)O4`: 53% (inactive); `CC(=O)Cc1ccc2c(c1)OCO2`: 100% (inactive).
On to `CCN(CC)CCn1c(=O)n(C)c2ccccc21`, for which the growth is 98.4% (inactive).
Next, `CC(=O)c1cccc(S(=O)(=O)F)c1`: 90.1% (inactive).
Next, `COc1cc2c(c(OC)c1OC)-c1ccc(O)cc1[C@@H](NC(C)=O)CC2`: 12.1% (inactive) and 20.2% (inactive); `Cc1c2ccncc2c(C)c2c1[nH]c1ccccc12`: -77.6% (active); `NC(=O)Oc1cc(OC(N)=O)cc(N(CCCl)CCCl)c1`: 42.6% (inactive).
Regarding `Nc1cccnc1`, the growth was 104% (inactive).
Next, `C/C=C(/C)C(=O)O[C@H]1CC[C@@]2(C)[C@@H]3CC[C@H]4[C@]5(O)C[C@H](O)[C@@]6(O)[C@@H](CN7C[C@@H](C)CC[C@H]7[C@@]6(C)O)[C@]5(O)C[C@@]42O[C@@]13O`: 104% (inactive); `C[C@]12CCC(=O)C[C@@H]1CC[C@@H]1[C@@H]2CC[C@]2(C)[C@@H](OC(=O)N(CCCl)N=O)CC[C@@H]12`: 22.6% (inactive); `CC1(C)N=C(N)N=C(N)N1c1ccc(CCC(=O)Nc2ccc(S(=O)(=O)F)cc2)cc1`: 15.8% (inactive).
Under `Cc1c(C)c(N)c(C)c(C)c1N` stands 51.9% (inactive); under `Cc1ccc(C(=O)O[C@H](C(=O)O)[C@H](OC(=O)c2ccc(C)cc2)C(=O)O)cc1`, 97% (inactive).
